Screening data deposited in PubChem by several laboratories.
aSyn 5UTR inh – MLPCN primary screen, SNCA 5' untranslated region; inhibition, % (tested at 7.5 µM); AID 1813; alpha-synuclein 5'UTR reporter, inhibitor activity; 300,000 tested, 0.82% active; in the data active means inhibition above about 60%;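 further: H4 neuroglioblastoma cells stably carrying SNCA 5'UTR luciferase fusion; 0% = DMSO wells and 100% = positive control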
Ba/F3 V617F tox – reduce viability of Ba/F3 cells dependent on JAK2V617F | Ba/F3 EpoR-JAK2V617F viability, ATP luminescence | inhibition, % at 5.6 µM | 220,000 tested, 1.1% active | AID 1446;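 active means inhibition above the campaign mean plus 3 SD over all tested compounds, cut at about 24% in these data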;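 further: cytokine-independent growth of Ba/F3 cells driven by EpoR plus mutant JAK2; 0% = DMSO-treated cells and 100% = JAK inhibitor I control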
APP transl inh – APP translation inhibition; SH-SY5Y APP 5'UTR-luciferase reporter, luminescence; inhibition, % at 2 µM; 190,000 tested, 0.82% active; AID 1285;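 active means inhibition above a set limit, derived from the sample mean plus 3 SD, cut at about 45% in these data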
BaF3 parental – counter-screen for JAK2V617F inhibitors: parental Ba/F3 viability inhibitors; 220,000 tested, 1.1% active; CellTiter-Glo ATP luminescence; inhibition, % at 5.6 µM; AID 1486;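 active means inhibition above a per-campaign cutoff, the mean inhibition of all tested compounds plus 3 SD, cut at about 27% in these data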;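 further: 0% = DMSO wells and 100% = JAK Inhibitor I control wells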
KLF5 inh – kruppel-like factor 5 inhibition. inhibition, % at 5 µM. AID 1700. 290,000 tested, 0.23% active. DLD-1 KLF5 promoter-luciferase reporter, luminescence;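 active means inhibition above a per-plate limit of that plate's mean compound inhibition plus 3 SD, cut at about 60% in these data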;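 further: 0% = DMSO wells and 100% = LY294002 at 200 µM; higher means less KLF5 promoter-driven luciferase light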
IEC-6 cytotox – counter-screen for KLF5 inhibitors: cytotoxicity in IEC-6 cells | IEC-6 cytotoxicity, luminescence viability | AID 1825 | 290,000 tested, 0.78% active | inhibition, % at 5 µM;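 further: 0% = plate median of test compound wells and 100% = cytotoxic reference compound wells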
IEC-6 cytotox cf – IEC-6 cytotoxicity, confirmation assay; 1,900 tested, 63% active; AID 1907; IEC-6 rat intestinal epithelial viability, luminescence; inhibition, % at 5 µM; shares compounds with IEC-6 cytotox;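 further: 0% = vehicle and 100% = reference cytotoxic drug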
Numbers without * were called inactive; i = inactive; ? = inconclusive; . = not tested or not shown; ! = not confirmed by another sample. Compounds with a hit are over-represented: about 2.1% of the library has one in this group of screens. Unless noted, no stated cut-off is given here; in the data, active means inhibition above about 22%; inactive means the rest.

SMILES	aSyn 5UTR inh	Ba/F3 V617F tox	APP transl inh	BaF3 parental	KLF5 inh	IEC-6 cytotox	IEC-6 cytotox cf
O=C(NCCc1ccccc1)c1cccc(N2CCCC2=O)c1	-17	.	.	.	-8	-2	.
CCOc1ccccc1NC(=O)Cn1nnc(C(=O)NCc2ccc3c(c2)OCO3)c1N	20	.	.	.	51	51*	28*
COc1ccc(C(=O)N2CCCC(Nc3ccc(F)cc3)C2)c(OC)c1 (centres undefined)	-7	.	.	.	6	0	.
NCCNc1ccc(C(=O)N2c3ccccc3Sc3ccccc32)cc1[N+](=O)[O-]	1	.	.	.	19	35*	24*
CCOC(=O)c1[nH]c(C)c(/C(O)=C2\C(=O)C(=O)N(CCN(C)C)C2c2ccc(C)o2)c1C (centres undefined)	10	6	6	6	20	25*	11
Cc1coc2c1C(=O)C(=O)c1c-2ccc2c(C)cccc12	-64	.	.	.	.	.	.
CC(C)C1Cc2c(sc3ncnc(NN)c23)CO1 (centres undefined)	-2	.	.	.	-23	4	.
Cc1c(O)ccc(C(=O)CN2CCN(Cc3ccc4c(c3)OCO4)CC2)c1O	6	6	-4	-2	7	60*	4
Cc1cccc(NC(=S)NC2CC3C=CC2C3)c1 (centres undefined)	-11	-2	.	-3	-37	5	.
O=C(NC1CCCCC1)c1ccc([N+](=O)[O-])o1	-79	.	.	.	-10	68*	7
CC(=O)/C(=N\Nc1ccccc1)Sc1cccc2cccnc12	24	1	12	6	-8	14	.
CCC(=O)N(C1=C(NC(C)C)C(=O)c2ccccc2C1=O)C(C)C	-27	3	-7	4	-20	-2	.
COC(=O)COc1ccc(NC(=O)C(c2ccccc2)c2ccccc2)cc1	-2	.	.	.	-18	25*	0
CC1CC(C)C[N+](=C2C=C(N3CCCC3)CC(C)(C)C2)C1 (centres undefined)	-14	92*	7	72*	9	35*	23*
O=C(/C=C/c1ccccc1)Nc1ccc(Br)cn1	-125	9	63*	5	-66	26*	56*
COc1ccc(-c2cc(C)no2)cc1S(=O)(=O)N(C)c1ccc(C)c(C)c1	28	.	.	.	-21	3	.
C/C(=N\NC(=O)c1nnn(-c2nonc2N)c1-c1ccc2c(c1)OCO2)c1ccccc1	-9	.	.	.	-23	-12	.
COc1ccc(C(O)C(CN2CCOCC2)c2ccccc2)cc1F (centres undefined)	26	2	-7	6	-45	-3	.
CCOC(=O)Nc1cc(=O)c2ccccc2o1	-19	69*	-11	60*	35	44*	23*
Cc1ccc(C(=O)OCn2ncc(Cl)c(Cl)c2=O)cc1	43	39*	92*	56*	8	44*	56*
O=S(=O)(Nc1ccc(-c2csc(-c3ccccc3)n2)cc1)c1ccc(F)cc1	-1	3	4	0	-33	1	.
CC(=O)c1c(C)cc(C)c(CSc2nc(C)cc(=O)[nH]2)c1C	3	7	-38	3	-19	30*	20
Cc1cccc(N2CCN(S(=O)(=O)c3cc(-c4cc(C)no4)ccc3C)CC2C)c1 (centres undefined)	11	.	.	.	30	50*	32*
N=c1c(C(=O)NCC2CCCO2)cc2c(=O)n3ccccc3nc2n1Cc1ccccc1Cl (centres undefined)	8	.	.	.	-30	30*	24*
COc1ccc(-n2cc(-c3ccc(OC)c(OC)c3)[nH]c2=S)cc1	-7	-4	-13	1	-54	1	.
SMILES	aSyn 5UTR inh	Ba/F3 V617F tox	APP transl inh	BaF3 parental	KLF5 inh	IEC-6 cytotox	IEC-6 cytotox cf
COC(=O)c1ccc(Cl)c(NS(=O)(=O)c2ccc3c(c2)OCCO3)c1	-34	3	4	4	45	28*	2
Cn1ncc2c(O/N=C(\N)c3ccc(C(C)(C)C)cc3)ncnc21	104*	75*	.	36*	-30	93*	21
CC1=CC(C)C(COC(=O)CN2CCCCC2)C(C)C1 (centres undefined)	31	0	.	-2	-31	-7	.
CCCCN1C(=O)N(c2ccccc2Cl)C(C)(O)CC1(C)C (centres undefined)	23	.	.	.	-22	3	.
O=C1CCN(Cc2ccccc2)N1	-5	.	.	.	3	4	.
Cc1nnc(NC(=O)c2ccc(S(=O)(=O)N3CCc4ccccc4C3)cc2)o1	-6	-1	-15	0	-5	-7	.
COc1ccccc1CNS(=O)(=O)c1ccc2c(c1)NC(=O)C(C)S2 (centres undefined)	-4	.	.	.	2	-2	.
Cc1cc(NCCCn2ccnc2)n2ncc(-c3ccc(Cl)cc3)c2n1	?	4	-253	12	-117	33*	27*
CC(C)(C)NC(=O)C(=O)NNC(=O)c1cccc(F)c1	-89	7	-17	11	-77	6	.
Cn1cc([N+](=O)[O-])c(C(=O)Nc2ccc(-c3nc4ccccc4o3)cc2)n1	33	2	.	4	-21	3	.
Cc1ccc(OCC(=O)NNC(=S)NC(=O)C2CC2)c(C)c1	.	.	.	.	26	36*	14
Cc1ccc(-c2cc(=O)c3cc(C)ccc3[nH]2)cc1	-36	2	-115	7	-51	8	.
CCc1c(C)sc(NC(=O)c2ccoc2C)c1C(N)=O	-54	.	.	.	-13	-9	.
COc1cc(/C=C2\N=C(c3ccccc3)NNC2=O)cc(OC)c1OC	52	72*	.	79*	44	59*	53*
O=C(NNC(=O)C12CC3CC(CC(C3)C1)C2)c1ccccn1	-50	-4	.	-2	39	22*	39*
COc1ccc(/C=N/NC(=S)Nc2cccc(C(=O)O)c2)cc1	30	-3	-29	3	-29	-3	.
CCOC(=O)c1ccc(NC(=O)N2CCN(C(=O)C3CCCO3)CC2)cc1 (centres undefined)	-7	2	0	3	18	-3	.
CCN(C(=O)C1CCCN1S(=O)(=O)c1ccc2c(c1)n(C)c(=O)c(=O)n2C)c1ccccc1 (centres undefined)	0	.	.	.	-17	4	.
Cc1cccc(C(=O)N[C@H](C(=O)Nc2nc3ccccc3[nH]2)C(C)C)c1	96*	77*	62*	27*	17	74*	56*
CCC(=O)c1c(NC(C)C)cc(C)oc1=O	-13	-1	-10	1	-17	0	.
CCOc1ccc(-c2[nH]ncc2-c2ccc(OC)c(OC)c2)c(O)c1	.	53*	70*	59*	47	41*	50*
CCCC[C@H](CN[C@@H](CNC)[C@H](C)CC)NCCC12CCC(CC1)C2	-43	.	.	.	-22	39*	102*
Cc1ccc(OCC(=O)N/N=C/c2cccc3cccnc23)cc1	3	.	.	.	3	5	.
N/C(=N\OC(=O)N1CCOCC1)c1ccc(Br)cc1	-61	5	-34	12	-28	7	.
COc1cc(CCC(=O)Nc2nnc(C)s2)cc(OC)c1OC	-53	.	.	.	46	48*	35*
CC1(C)Cc2nc3sc4c(SCC(=O)NCc5ccccc5)ncnc4c3cc2CO1	64*	53*	67*	36*	15	48*	51*
O=C(Nc1ccc(N2CCN(C(=O)c3cccs3)CC2)cc1)c1cccc(F)c1	-7	.	.	.	-1	5	.
O=S(=O)(NC1c2cccc3cccc(c23)C1N1CCNCC1)c1ccc(Cl)cc1 (centres undefined)	4	6	-13	11	10	36*	8
CCOc1ccc2c(c1)OC(c1ccc(OC)cc1)(C(F)(F)F)NC2=O (centres undefined)	96*	78*	91*	77*	45	81*	55*
